Laboratory results taken from PubChem BioAssay AID504766 (The Scripps Research Institute Molecular Screening Center, 2011).
Out of some 340,000 compounds screened, about 3,400 (1%) were called active. The sample holds actives, similar compounds and a random draw of the others, so the mix is not that of the screen. Unmarked numbers belong to inactive results.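 Rule for the calls: active = inhibition above the mean over all tested compounds plus 3 SD (cut at about 4.2% in these data); inactive = the rest.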

Each molecule was assayed against Nuclear receptor subfamily 0 group B member 1 (Homo sapiens) (UniProt P51843) (assay: DAX1 (NR0B1) inhibitors, primary screen, cell-based, HEK293, Gal4-DAX1, luciferase luminescence (AID 504766;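 note: 0% = DAX1-transfected cells with DMSO and 100% = empty-vector control cells with DMSO; inhibition shows as a rise in luminescence from relieved DAX1 repression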)). Conditions: HEK293 Gal4-DAX1 luciferase reporter, at 6.75 µM, active compounds read high.
Chain of Nuclear receptor subfamily 0 group B member 1 (Homo sapiens) (P51843 207-470 limits assumed): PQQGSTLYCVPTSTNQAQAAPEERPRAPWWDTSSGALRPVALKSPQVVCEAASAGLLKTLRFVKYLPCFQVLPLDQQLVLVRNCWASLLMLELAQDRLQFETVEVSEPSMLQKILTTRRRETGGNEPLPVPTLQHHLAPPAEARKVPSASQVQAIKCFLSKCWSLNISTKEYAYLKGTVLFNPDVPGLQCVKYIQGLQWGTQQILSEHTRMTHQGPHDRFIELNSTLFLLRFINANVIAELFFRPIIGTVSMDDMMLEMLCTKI

SMILES | inhibition
Cc1ccc(S(=O)(=O)N2CCOCC2)cc1NC(=O)c1ccncc1 | 0.21%
CCN(CC)CCN(C(=O)c1ccc2c(c1)CCCC2)c1nc2c(OC)cccc2s1 | -0.58%
COc1ccc(NC(=O)CCC(=O)N2CCN(S(=O)(=O)c3ccc(C)cc3)CC2)c(OC)c1 | -2%
CCCCN(C(C)=O)c1ccc2c(c1)C1CC2CCN1Cc1ccccc1 (stereo not given) | 1.48%
Cn1c(SCC(=O)Nc2cccc(NC(=O)c3cccs3)c2)nnc1-c1ccncc1 | -0.64%
Cc1ccccc1NC(=O)Cc1nc(COC(=O)C(C)(C)Oc2ccc(Cl)cc2)cs1 | -0.05%
Cc1ccc(NC(=O)CN2CCC(C(N)=O)CC2)cc1[N+](=O)[O-] | 0.4%
CC(=O)c1ccc(Oc2cc(C)nc(-n3nc(C)cc3C)n2)cc1 | 0.1%
N#Cc1c(NC(=O)C2CC(Cl)=CCC2C(=O)O)sc2c1CCCCC2 (stereo not given) | -0.39%
O[C@H]1C[C@H](c2ccc(Cl)cc2)N(Cc2cccs2)C[C@@H]1n1cc(C2CC2)nn1 | 0.67%
O=C(OCc1ccccc1)N1CCC2CC1c1cc(N3CCN(S(=O)(=O)c4cc(Cl)cc(Cl)c4)CC3)ccc12 (stereo not given) | 1.86%
C[C@@H]1CN([C@H](C)CO)C(=O)CCCn2nncc2CO[C@@H]1CN(C)C(=O)OCc1ccccc1 | 4.4% (active)
c1cc(-n2cnnn2)ccc1NC1=NCCC1 | 5.97% (active)
NC(=O)c1c(NC(=O)c2ccccc2)sc2c1CCCC2 | 4.41% (active)
CC(C)(C)NC(=O)c1cc(NC(=O)c2ccco2)cc(NC(=O)c2ccco2)c1 | -1.82%
Cc1ccccc1-c1ccc2c(c1)O[C@@H](CN(C)Cc1ccc(C(=O)O)cc1)[C@@H](C)CN([C@H](C)CO)S2(=O)=O | -0.49%
O=C1CCC(C(=O)OCC(=O)Nc2ccc(OC(F)F)cc2)=NN1 | 0.5%
CCn1c(CSCc2c(Cl)cccc2Cl)n[nH]c1=S | -0.93%
O=C(/C=C/c1ccc2c(c1)OCCO2)c1ccc(O)cc1 | 16.4% (active)
COc1ccc(-n2nc(C(=O)NCC(=O)N3CCN(c4ccccc4OC)CC3)c3ccccc3c2=O)c(OC)c1 | -1.07%
Cn1ncc([N+](=O)[O-])c1C(=O)Nc1cc(Cl)ccc1Cl | 1.05%
CCN(CC)C(=O)C1=C(C)N(Cc2ccc(OC)cc2)C(=O)C(CC(=O)NCCCCc2ccccc2)C1 (stereo not given) | -0.34%
COc1ccc(NC(=O)C(Br)C(C)C)cc1 (stereo not given) | 1.41%
CCCCCCN1C[C@H](O)[C@@H](n2cc(C3CC3)nn2)C[C@@H]1c1ccc(Cl)cc1 | -0.34%
Cn1c(CCN2CCN(c3ccccn3)CC2)nc2cc(NS(=O)(=O)c3ccc(F)cc3)ccc21 | 0.29%
